# PubChem BioAssay
# “And” between values parts separate entries of the source, which are not always exact repeats. Identical values can stand only once. The source made the active and inactive calls. Cut-off read from the data, not from the text of the source, unless noted: active = inhibition above about 80%; inactive = the rest.
# Experiments:
# F380Y = test: modulators of BK channel variants, profiling panel, selectivity assay, cell-based, U2OS BacMam, thallium flux, beta subunits (AID 1259406;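 active = thallium flux through the channel raised or lowered by more than 3 SD from vehicle-only wells, actives on both sides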;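 note: initial slope of Thallos dye fluorescence rise after thallium is added; log ratio against the mean of 0.3% DMSO vehicle wells on the same plate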); conditions: at 30 µM
# F380Y/beta1 = test: as above; conditions: at 30 µM
# [1] = UWB1.289 ovarian carcinoma cell growth inhibition, synergistic combos for chromothripsis tumors, BGB or cisplatin combos (AID 1671456); conditions: UWB1.289 ovarian carcinoma cells, stronger effect = higher value;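 note: cells exposed to compound for four days; 0% = vehicle DMSO and 100% = killing by high DMSO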
# [2] = LFS_MB_2R medulloblastoma cell growth inhibition, synergistic combos for chromothripsis tumors, cisplatin combos (AID 1671457); conditions: LFS_MB_2R medulloblastoma cells, stronger effect = higher value;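 note: cells exposed to compound for four days before readout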
# [3] = MDA-MB-436 breast carcinoma cell growth inhibition, synergistic combos for chromothripsis tumors, BGB or cisplatin combos (AID 1671458; call rule not given here;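 note: cells exposed for 96 hours; 0% = vehicle DMSO and 100% = killing by high DMSO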); conditions: MDA-MB-436 breast carcinoma growth inhibition, drug combinations, stronger effect = higher value
# [4] = UWB1.289_BRCA1 ovarian cancer growth, cell-based, BGB or cisplatin combinations (AID 1671459); conditions: UWB1.289 BRCA1 ovarian carcinoma, drug combinations, stronger effect = higher value
# [5] = human astrocyte viability loss, single and combined drugs, cytotoxicity control for chromothriptic childhood tumor combination screen, cell-based, BGB or cisplatin IC20 combos (AID 1671460); conditions: Human astrocytes, drug combinations, stronger effect = higher value;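 note: cells exposed to compounds for 96 hours before viability readout; 0% = vehicle and 100% = killing control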
# [6] = growth inhibition of BT084 medulloblastoma cells, cell-based, ICGC_MB145, cisplatin and BGB IC40 combos (AID 1671461); conditions: drug combinations, stronger effect = higher value;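 note: cells exposed to drugs for 96 hours; 0% = vehicle DMSO and 100% = high DMSO full killing control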
# [7] = growth inhibition of RCMB18 medulloblastoma cells, cell-based, cisplatin and BGB IC40 combos (AID 1671462); conditions: stronger effect = higher value;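 note: cells exposed to compound for four days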
# [8] = growth inhibition of CRL1545 osteosarcoma cells, cell-based, cisplatin and BGB IC20 combos (AID 1671464); conditions: stronger effect = higher value;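 note: cells exposed to compound for 96 hours before readout; 0% = vehicle DMSO and 100% = high DMSO killing control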
# [9] = measured here: inhibition with BGB combination, at 0.05 µM
# [10] = measured here: inhibition with cisplatin combination, at 0.05 µM
# [11] = measured here: combination with cisplatin, at 0.5 µM
# [12] = measured here: combination with cisplatin, at 5 µM
# [13] = measured here: BGB combination, at 0.5 µM
# [14] = measured here: BGB combination, at 5 µM
# [15] = measured here: cisplatin combination, at 0.5 µM
# [16] = measured here: cisplatin combination, at 5 µM
# [17] = BGB combination, concentration series, at 5 µM
# [18] = cisplatin combination, concentration series, at 5 µM
# [19] = measured here: combo with BGB IC20, at 0.5 µM
# [20] = measured here: combo with cisplatin IC20, at 0.5 µM
# [21] = cisplatin combination, at 0.5 µM
# [22] = measured here: BGB IC40 combination 0.05 uM, at 0.05 µM
# [23] = measured here: BGB IC40 combination, at 0.05 µM
# [24] = measured here: with BGB IC20 combination, at 0.5 µM
# [25] = measured here: with cisplatin IC20 combination, at 0.5 µM
structure (smiles),measurement,setting,value
Cc1cccc(C)c1NC(=O)C(C)N (stereo not drawn),log fold change Tl+ flux,F380Y,-0.00461 (inactive)
same,log fold change Tl+ flux,F380Y/beta1,-0.0545 (inactive)
O=C(O)P(=O)(O)O,inhibition,[1]; at 0.5 µM,-11.3% (inactive)
same,inhibition,[1]; [9],-27.2%
same,inhibition,[1]; [10],-24%
same,inhibition,[2]; at 0.5 µM,-19.3% (inactive)
same,inhibition,[2]; [11],-14.2%
same,inhibition,[2]; [12],-18.5%
same,inhibition,[3]; at 0.5 µM,-30.5% (inactive)
same,inhibition,[3]; [13],-34.2%
same,inhibition,[3]; [14],-30.6%
same,inhibition,[3]; [15],-45.7%
same,inhibition,[3]; [16],-24.2%
same,inhibition,[4]; [17],-19.2%
same,inhibition,[4]; at 0.5 µM,-15.7% (inactive)
same,inhibition,[4]; [18],-10.9%
same,inhibition,[5]; at 0.5 µM,0.14% (inactive)
same,inhibition,[5]; [19],1.18%
same,inhibition,[5]; [20],-8.98%
same,inhibition,[6]; at 0.5 µM,-21.4% (inactive)
same,inhibition,[6]; [21],-13.9%
same,inhibition,"[6]; cisplatin combination, at 5 µM",-72.5%
same,inhibition,[6]; [22],11.4%
same,inhibition,"[6]; single agent, at 5 µM",-13.1%
same,inhibition,[7]; at 0.5 µM,-28.6% (inactive)
same,inhibition,"[7]; cisplatin combo, at 5 µM",-9.59%
same,inhibition,[7]; [23],-13.4%
same,inhibition,[7]; [11],-44.4%
same,inhibition,"[7]; single agent, at 5 µM",-27.5%
same,inhibition,[8]; at 0.5 µM,-83.7% (inactive)
same,inhibition,[8]; [24],-15.5%
same,inhibition,[8]; [25],-118%
same,inhibition,"[8]; single agent, at 0.05 µM",-51.7%
same,inhibition,"[8]; single agent, at 5 µM",-82.1%
O=NN(CCCl)C(=O)NCCCl,inhibition,[1]; at 0.5 µM,-5.7% (inactive)
same,inhibition,[1]; [9],-21%
same,inhibition,[1]; [10],-12%
same,inhibition,[2]; at 0.5 µM,-21.9% (inactive)
same,inhibition,[2]; [11],-14.5%
same,inhibition,[2]; [12],-18.3%
same,inhibition,[3]; at 0.5 µM,-8.21% (inactive)
same,inhibition,[3]; [13],-10%
same,inhibition,[3]; [14],-8.63%
same,inhibition,[3]; [15],-2.04%
same,inhibition,[3]; [16],-6.22%
same,inhibition,[4]; [17],3.47%
same,inhibition,[4]; at 0.5 µM,-1.58% (inactive)
same,inhibition,[4]; [18],19.3%
same,inhibition,[5]; at 0.5 µM,12.8% (inactive)
same,inhibition,[5]; [19],26.4%
same,inhibition,[5]; [20],2.42%
same,inhibition,[6]; at 0.5 µM,-12.6% (inactive)
same,inhibition,[6]; [21],-0.565%
same,inhibition,"[6]; cisplatin combination, at 5 µM",5.72%
same,inhibition,[6]; [22],22.3%
same,inhibition,"[6]; single agent, at 5 µM",10.8%
same,inhibition,[7]; at 0.5 µM,-5.05% (inactive)
same,inhibition,"[7]; cisplatin combo, at 5 µM",-0.239%
same,inhibition,[7]; [23],-34.5%
same,inhibition,[7]; [11],22.9%
same,inhibition,"[7]; single agent, at 5 µM",-38.3%
same,inhibition,[8]; at 0.5 µM,-14.2% (inactive)
same,inhibition,[8]; [24],-17.2%
same,inhibition,[8]; [25],-12.8%
same,inhibition,"[8]; single agent, at 0.05 µM",-3.95%
same,inhibition,"[8]; single agent, at 5 µM",10.1%
CC1CCc2cc(F)cc3c(=O)c(C(=O)O)cn1c23 (stereo not drawn),inhibition,[1]; at 0.5 µM,2.76% (inactive) and 0.5% (inactive)
same,inhibition,[1]; [9],-16.2% and 1.75%
same,inhibition,[1]; [10],-12.2% and 4%
same,inhibition,[2]; at 0.5 µM,-19.5% (inactive) and -4.64% (inactive)
same,inhibition,[2]; [11],-15.1% and -2.74%
same,inhibition,[2]; [12],-12% and -9.68%
same,inhibition,[3]; at 0.5 µM,-12.1% (inactive) and -0.02% (inactive)
same,inhibition,[3]; [13],-17.3% and -1.89%
same,inhibition,[3]; [14],-23.6% and -8.65%
same,inhibition,[3]; [15],-18.1% and 1.92%
same,inhibition,[3]; [16],-8.63% and -4.96%
same,inhibition,[4]; [17],7.3% and -2.65%
same,inhibition,[4]; at 0.5 µM,0.71% (inactive) and -0.93% (inactive)
same,inhibition,[4]; [18],1.53% and -5.02%
same,inhibition,[5]; at 0.5 µM,7.24% (inactive) and 2.53% (inactive)
same,inhibition,[5]; [19],6.98% and 4.66%
same,inhibition,[5]; [20],1.25% and 9.82%
same,inhibition,[6]; at 0.5 µM,-21.2% (inactive) and 2.68% (inactive)
same,inhibition,[6]; [21],-37.8% and -1.29%
same,inhibition,"[6]; cisplatin combination, at 5 µM",-84.9% and -4.5%
same,inhibition,[6]; [22],25.8% and 24.3%
same,inhibition,"[6]; single agent, at 5 µM",-17% and 4.9%
same,inhibition,[7]; at 0.5 µM,-15.1% (inactive) and 7.22% (inactive)
same,inhibition,"[7]; cisplatin combo, at 5 µM",-26.9% and 25%
same,inhibition,[7]; [23],-11.2% and -0.956%
same,inhibition,[7]; [11],-23.8% and 30.6%
same,inhibition,"[7]; single agent, at 5 µM",-29.1% and -22.6%
same,inhibition,[8]; at 0.5 µM,-14.4% (inactive) and -0.92% (inactive)
same,inhibition,[8]; [24],1.08% and -21.3%
same,inhibition,[8]; [25],-22.2% and 9.24%
same,inhibition,"[8]; single agent, at 0.05 µM",22.2% and 18.9%
same,inhibition,"[8]; single agent, at 5 µM",6.9% and 9.8%
CNNCc1ccc(C(=O)NC(C)C)cc1,inhibition,[1]; at 0.5 µM,13% (inactive) and 7.15% (inactive)
same,inhibition,[1]; [9],3.19% and 1.17%
same,inhibition,[1]; [10],22.9% and 3.56%
same,inhibition,[2]; at 0.5 µM,14.1% (inactive) and 0.23% (inactive)
same,inhibition,[2]; [11],6.63% and -1.71%
same,inhibition,[2]; [12],15.9% and -32.2%
same,inhibition,[3]; at 0.5 µM,0.31% (inactive) and -0.08% (inactive)
same,inhibition,[3]; [13],1.37% and 5.96%
same,inhibition,[3]; [14],-3.48% and 5.4%
same,inhibition,[3]; [15],0.65% and -2.59%
same,inhibition,[3]; [16],-3.21% and 0.056%
same,inhibition,[4]; [17],-3.07% and 11.5%
same,inhibition,[4]; at 0.5 µM,8.92% (inactive) and 4.36% (inactive)
same,inhibition,[4]; [18],2.73% and 5.28%
same,inhibition,[5]; at 0.5 µM,-1.46% (inactive) and -4.45% (inactive)
same,inhibition,[5]; [19],4.04% and -5.12%
same,inhibition,[5]; [20],-5.05% and -7.38%
same,inhibition,[6]; at 0.5 µM,9.13% (inactive) and -8.81% (inactive)
same,inhibition,[6]; [21],-8.59% and 0.014%
same,inhibition,"[6]; cisplatin combination, at 5 µM",13.7% and 11%
same,inhibition,[6]; [22],8.15% and 2.42%
same,inhibition,"[6]; single agent, at 5 µM",-0.995% and -8.33%
same,inhibition,[7]; at 0.5 µM,5.59% (inactive) and 7.58% (inactive)
same,inhibition,"[7]; cisplatin combo, at 5 µM",1.81% and -25.8%
same,inhibition,[7]; [23],-9.15% and -22.9%
same,inhibition,[7]; [11],38.1% and 9.89%
same,inhibition,"[7]; single agent, at 5 µM",-25.5% and 7.57%
same,inhibition,[8]; at 0.5 µM,-9.96% (inactive) and 0.27% (inactive)
same,inhibition,[8]; [24],-28.2% and -29.3%
same,inhibition,[8]; [25],-2.5% and 13.1%
same,inhibition,"[8]; single agent, at 0.05 µM",-6% and -6.52%
same,inhibition,"[8]; single agent, at 5 µM",-28.8% and -29%
same,log fold change Tl+ flux,F380Y,-0.0305 (inactive)
same,log fold change Tl+ flux,F380Y/beta1,0.0168 (inactive)
CC(=O)O[C@H]1C[C@@H]2CC[C@@H]3[C@H](CC[C@@]4(C)[C@H]3C[C@H]([N+]3(C)CCCCC3)[C@@H]4OC(C)=O)[C@@]2(C)C[C@@H]1N1CCCCC1,log fold change Tl+ flux,F380Y,0.0327 (inactive)
same,log fold change Tl+ flux,F380Y/beta1,0.014 (inactive)
O=C1CC2(CCCC2)CC(=O)N1CCCCN1CCN(c2ncccn2)CC1,log fold change Tl+ flux,F380Y,0.0254 (inactive)
same,log fold change Tl+ flux,F380Y/beta1,0.0242 (inactive)
O=NN(CCCl)C(=O)NC1CCCCC1,inhibition,[1]; at 0.5 µM,-3.74% (inactive) and -1.89% (inactive)
same,inhibition,[1]; [9],-37.8% and -16.5%
same,inhibition,[1]; [10],-17.9% and -15%
same,inhibition,[2]; at 0.5 µM,-23.1% (inactive) and -22.9% (inactive)
same,inhibition,[2]; [11],-21.1% and -18.8%
same,inhibition,[2]; [12],-70.5% and -18.7%
same,inhibition,[3]; at 0.5 µM,-40.6% (inactive) and -11.5% (inactive)
same,inhibition,[3]; [13],-36.9% and -5.88%
same,inhibition,[3]; [14],-35% and -10.4%
same,inhibition,[3]; [15],-61.4% and -18.5%
same,inhibition,[3]; [16],-41.1% and -14.2%
same,inhibition,[4]; [17],-29.6% and 11.3%
same,inhibition,[4]; at 0.5 µM,-16.2% (inactive) and 2.2% (inactive)
same,inhibition,[4]; [18],3.2% and 10.4%
same,inhibition,[5]; at 0.5 µM,-9.22% (inactive) and 7.1% (inactive)
same,inhibition,[5]; [19],-20% and 5.8%
same,inhibition,[5]; [20],-3.02% and 3.4%
same,inhibition,[6]; at 0.5 µM,-34.8% (inactive) and -13.6% (inactive)
same,inhibition,[6]; [21],-11.4% and -21.6%
same,inhibition,"[6]; cisplatin combination, at 5 µM",1.31% and -15.5%
same,inhibition,[6]; [22],-11% and -18.6%
same,inhibition,"[6]; single agent, at 5 µM",-27.6% and -16%
same,inhibition,[7]; at 0.5 µM,-19.6% (inactive) and -7.56% (inactive)
same,inhibition,"[7]; cisplatin combo, at 5 µM",-8.32% and -2.07%
same,inhibition,[7]; [23],3.33% and -8.31%
same,inhibition,[7]; [11],-12.9% and 7.07%
same,inhibition,"[7]; single agent, at 5 µM",-26.9% and -32.7%
same,inhibition,[8]; at 0.5 µM,-41.9% (inactive) and 12.8% (inactive)
same,inhibition,[8]; [24],-11.7% and 21.6%
same,inhibition,[8]; [25],-60.6% and 8.43%
same,inhibition,"[8]; single agent, at 0.05 µM",-56.9% and 27.3%
same,inhibition,"[8]; single agent, at 5 µM",-2.19% and 10%
